test system: RIPK4; settings: concentration: 1 μM, replicates: in singlicate; n = 1
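Note: KINOMEscan kinase panel screen.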

Compound	%Inh
CN1CCN(CCCNc2nccc(-c3c(-c4ccc(F)cc4)nn4cc(C(F)(F)F)ccc34)n2)CC1 [GW621581]	0%
O=C(Nc1cccc(-c2nn3ccccc3c2-c2ccnc(Nc3cccc(F)c3)n2)c1)c1c(F)ccc(F)c1Cl [GSK357952]	0%
Nc1ncc(-c2cccnc2)c2scc(-c3ccc4c(c3)CCN4C(=O)Cc3ccccc3)c12 [GSK683281]	16%
Cc1cccc(Nc2nc(N[C@H]3CCNC3)ncc2C(N)=O)c1.Cl [GSK2197149]	90.7%
Cc1ccc(C(=O)N2CC[C@@H](O)C2)cc1-n1c(C)cc(OCc2ccc(F)cc2F)c(Br)c1=O	0%
Cl.c1ccc(-c2ccc3c(Nc4ccc5[nH]ccc5c4)ccnc3c2)nc1 [GW440138]	19%
Cl.NC(=O)c1cccc(Nc2nccc(Nc3ccc(Oc4c(Cl)cccc4Cl)c(Cl)c3)n2)c1 [GW659009]	0%
CSc1cccc2c(-c3ccncn3)c(-c3ccc(F)cc3)nn12 [GW514786]	0%
Cl.Cl.NCC(NCc1ccc(-c2ccnc3[nH]ccc23)s1)c1ccccc1 (stereo not drawn) [GSK1321565]	47%
COC(=O)Nc1nc2ccc(Oc3ccc(NC(=O)Nc4cc(C(F)(F)F)ccc4F)cc3)cc2n1C.Cl [GW692089]	0%
O=C(Nc1n[nH]c2cc(-c3ccoc3)ccc12)C1CC1 [SB-738481]	17%
Fc1ccc(-c2ncn(C3CCNCC3)c2-c2ccnc(Oc3ccc(-c4ccccc4)cc3)n2)cc1 [SB-245391]	34%
